Screening results as filed in PubChem.
Rv3671c inh – Rv3671c serine protease inhibitors, primary screen, biochemical, fluorescence polarization, M. tuberculosis H37Rv | AID 2606, 2010 | P9WHR9 | inhibition, % at 5.96 µM | hit rate 0.048% among 320,000; in the data active = inhibition above about 38%;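 note: extracellular domain of Rv3671c used as enzyme; 0% = enzyme with DMSO and 100% = no enzyme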
Target sequence (P9WHR9 whole entry, looked up, the tested form may be a part): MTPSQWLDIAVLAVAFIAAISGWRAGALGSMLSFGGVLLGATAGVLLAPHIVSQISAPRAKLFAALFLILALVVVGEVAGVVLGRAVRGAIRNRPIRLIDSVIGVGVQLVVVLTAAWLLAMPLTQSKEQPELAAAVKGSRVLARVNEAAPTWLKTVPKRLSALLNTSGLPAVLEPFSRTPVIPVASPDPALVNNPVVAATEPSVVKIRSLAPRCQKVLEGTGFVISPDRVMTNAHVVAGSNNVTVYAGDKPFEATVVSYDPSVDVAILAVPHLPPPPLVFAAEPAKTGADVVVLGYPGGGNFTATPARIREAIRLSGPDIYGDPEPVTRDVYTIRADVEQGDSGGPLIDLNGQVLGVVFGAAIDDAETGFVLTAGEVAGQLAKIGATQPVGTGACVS
Mtb FBA inh – Mtb FBA enzyme inhibitors, primary screen, biochemical, fluorescence, strain H37Rv | purified M. tuberculosis FBA, fluorescence read-out | inhibition, % at 1 µM | Fructose-bisphosphate aldolase (Mycobacterium tuberculosis (strain ATCC 25618 / H37Rv)), … | hit rate 2.3% among 360,000 | AID 588726, 2011; in the data active = inhibition above about 27%;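 note: 0% = vehicle and 100% = reference inhibitor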
FadD28 binding – inhibitors of FadD28 bisubstrate probe binding, primary screen, biochemical, fluorescence polarization, single point; Mycobacterium tuberculosis FadD28 fatty-acid-AMP ligase; inhibition, % at 12.5 µM; hit rate 0.22% among 360,000; AID 588549, 2011; in the data active = inhibition above about 8.5%, passing the limit was not always enough
GDH-TPI counter – GDH-TPI coupling enzyme inhibitors, primary screen, artefact control for M. tuberculosis FBA inhibitor project, biochemical, absorbance, full deck | AID 588335, 2011 | inhibition, % at 4.8 µM | hit rate 1.2% among 360,000 | GDH-TPI coupled enzyme counterscreen, NADH absorbance; in the data active = inhibition above about 30%;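 note: 0% = DMSO wells and 100% = wells lacking the enzyme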
Mtb hypoxia inh – PubChem AID 1159583 | hit rate 0.1% among 300,000 | fluorescence inhibition, % (no concentration beside the values) | M. tuberculosis hypoxia-regulated fluorescent reporter, fluorescence; in the data active = fluorescence inhibition mostly above about 23%, no sharp cut-off; inactive = mostly below about 17%
UGM FP inh – M. tuberculosis UGM enzyme inhibitors, primary screen, biochemical, fluorescence polarization, single point; hit rate 0.06% among 320,000; inhibition, % at 10 µM; purified UGM, fluorescence polarization probe displacement; UDP-galactopyranose mutase (Mycobacterium tuberculosis (strain ATCC 25618 / H37Rv)), …; in the data active = inhibition above about 10%, passing the limit was not always enough
* hit, by the source's call; x = no result shown; + = active, no number. Shown are actives, neighbours in structure and some others; about 3.5% of the full set was active somewhere.

SMILES	Rv3671c inh	Mtb FBA inh	FadD28 binding	GDH-TPI counter	Mtb hypoxia inh	UGM FP inh
COCC(C)NC(=O)c1cc2c(ccc3ccccc32)oc1=O (configuration not stated)	7.7	+	-3.7	9.4	11.4	0.6
CCOC(=O)C(=CNc1ccc2c(c1)CCN2C(C)=O)C(=O)OCC	3.9	-3.0	-2.8	34.6*	8.9	-1.8
Cc1ccc(S(=O)(=O)N2C(c3cccs3)CC=C(C(=O)O)C2c2ccccc2)cc1 (configuration not stated)	x	x	x	x	8.7	x
COc1ccc(C2C3=C(CC(c4ccco4)CC3=O)Nc3ccccc3N2C(C)=O)cc1 (configuration not stated)	-3.6	0.5	-1.7	33.9*	x	1.1
CCCc1cc(=O)oc2c3c(cc(OCC(=O)NCCN4CCOCC4)c12)OC(C)(C)CC3	-3.5	180.2*	-3.8	10.8	x	6.1
N=C1/C(=C/c2ccco2)C(=O)N=C2SC(CC(=O)N3CCCC3)=NN12	-4.5	1.9	-0.6	30.8*	2.8	0.7
CCN1CCN(CCCNC(=O)c2cc3c(s2)-c2ccccc2OC3)CC1	1.6	x	-7.7	30.4	13.9	0.8
CC1CN(C(C)CO)C(=O)c2cccc(NC(=O)c3cnccn3)c2OC1CN(C)C(=O)Nc1ccc2c(c1)OCO2 (configuration not stated)	x	x	x	x	5.3	x
CN(C)c1nc(Oc2ccc(C=NO)cc2)nc(N(C)C)n1	x	x	x	x	3.9	x
O=C(N/N=C/c1ccc(O)cc1O)C(=O)N/N=C/c1ccc(O)cc1O	-0.9	-2.5	-0.4	41.3*	x	2.0
ON=C(c1ccc(Cl)cc1)c1cc2ccccc2o1	x	x	x	x	4.6	x
CCn1cc(C=NNC(=O)Cc2ccc([N+](=O)[O-])cc2)c(C)n1	x	x	x	x	-1.2	x
CCOC(=O)c1cc(=O)n2c(nc3ccccc32)[nH]1	3.2	+	-4.1	16.2	6.9	1.1
O=C(CSc1ccc(-c2nc3ccccc3[nH]2)cn1)Nc1ccc(S(=O)(=O)N2CCCC2)cc1	-162.9	7.5	21.5*	20.9	x	2.0
Cc1cccc2c1-c1sc(C(=O)NCCCN3CCCC(C)C3)cc1CO2 (configuration not stated)	-15.4	+	-14.1	22.4	12.0	-1.8
CC1(C)Cc2ccccc2-c2nc(NCCO)n(-c3ccccc3)c(=O)c21	-2.2	173.3*	0.2	18.2	x	1.7
NC(=O)N/N=C/c1cn(CC(=O)Nc2ccc(F)cc2)c2ccccc12	-3.4	-3.3	-3.4	1.5	x	4.8
N#Cc1c(SCC(=O)Nc2nc3ccc(Br)cc3s2)sc2c(O)cc(=O)[nH]c12	-2.6	4.7	0.0	23.8	x	-0.2
COc1cc(OC)c2c(C)cc(=O)oc2c1	6.7	+	-2.6	21.5	x	4.4
CNC(=S)NN=C(C)c1ccc2c(c1)OCO2	x	x	x	x	10.4	x
CCc1c(C(=O)NNC(=S)Nc2ccc(S(=O)(=O)Nc3ncccn3)cc2)csc1C	2.3	-0.9	9.6*	10.0	-1.5	2.8
CCc1sc(/C=C(/C#N)C(N)=S)cc1[N+](=O)[O-]	x	0.0	17.5*	-1.2	13.2	x
COc1ccc(CCNC(=O)COc2cc(C)cc3oc(=O)cc(C)c23)cc1	-4.0	2.9	-1.6	6.0	2.3	-3.2
CN1C(=O)C(=Cc2ccc(N3CCCCC3)o2)C(=O)N(C)C1=S	-3.5	-21.8	0.6	5.4	x	1.7
O=C(N/N=C/c1ccc([N+](=O)[O-])o1)c1cc2ccccc2o1	13.3	-3.3	-0.7	37.4*	x	-1.2
SMILES	Rv3671c inh	Mtb FBA inh	FadD28 binding	GDH-TPI counter	Mtb hypoxia inh	UGM FP inh
O=c1[nH]c(=S)n(Cc2ccc(F)cc2)c(O)c1C=NCc1cccnc1	-9.5	-3.4	0.4	35.0*	-6.3	1.3
O=C1N=C(N2CCOCC2)S/C1=C\c1cccs1	2.5	-2.1	-1.4	19.3	x	0.9
CC1(C)CCCN(C(=O)c2coc(=O)c(Br)c2)C1	x	51.2*	-1.5	7.2	x	x
CSc1nc(SCC(=O)NCc2ccco2)c2c3c(sc2n1)COC(C)(C)C3	-8.8	17.9	-0.9	36.0*	8.6	2.1
NS(=O)(=O)c1ccc(NN=C/C=C/c2ccccc2[N+](=O)[O-])cc1	x	x	x	x	12.1	x
Cc1ccnc(NC(c2ccccc2)c2ccc3cccnc3c2O)c1 (configuration not stated)	x	-1.8	x	3.5	22.0	x
Cc1ccc([N+](=O)[O-])cc1-c1ccc(/C=N/NC(=O)CN2CCOCC2)o1	1.5	2.6	0.9	40.4*	x	2.5
COC(=O)[C@]1(C)NC(c2ccc(-c3ccc(OC)cc3)cc2)C2C(=O)N(C)C(=O)C21 (some centres not stated)	x	x	x	x	-1.5	x
CC(=O)c1ccc(N2CCN(C(=O)CCCn3c(=O)[nH]c4ccc(Br)cc4c3=O)CC2)cc1	1.9	-1.7	-4.0	31.8*	-5.9	4.4
COc1ccc(-c2cc3nc(-c4ccccc4)cc(N4CCN(C(=O)c5ccsc5)CC4)n3n2)cc1	x	3.2	-2.2	-2.8	x	x
O=S(=O)(NCc1ccccc1)C1CC2C=CC1C2 (configuration not stated)	x	x	x	x	9.7	x
Cc1ccc(N(CC(=O)Nc2ccc(-c3nc4ccc(C)cc4s3)cc2)S(C)(=O)=O)cc1	-8.6	17.8	-6.4	37.5*	x	1.1
O=c1cc(-c2ccccc2)oc2cc(O)ccc12	x	2.5	-0.5	20.6	x	x
Cc1cccc2nc(-c3ccco3)c(Nc3ccccc3)n12	3.7	120.8*	-1.9	13.0	8.4	0.9
Cc1cc(Oc2ccc(C(F)(F)F)cc2[N+](=O)[O-])c2c3c(c(=O)oc2c1)CCC3	0.5	0.6	0.9	4.7	8.4	2.6
CCOC(=O)C1=C(O)C(=O)N(c2ccc(S(N)(=O)=O)cc2)C1c1cccc([N+](=O)[O-])c1 (configuration not stated)	2.9	3.0	-1.3	31.6*	17.1	-2.5
CCOc1ccc(C=NNC(=O)Cc2ccccc2)cc1CN1CC2CC(C1)c1cccc(=O)n1C2 (configuration not stated)	x	x	x	x	-10.5	x
COCc1ccccc1C1=CC(=O)CC(c2ccc(OC)cc2)C1 (configuration not stated)	x	x	x	x	16.3	x
O=C(Cc1ccc(Br)cc1)c1ccc(O)cc1O	1.5	-3.6	0.0	41.0*	11.2	-1.2
COc1ccc(OC)c(CN2CCN(Cc3cc(=O)oc4cc(O)ccc34)CC2)c1	1.0	114.7*	-1.1	10.5	-1.8	0.7
O=c1[nH]c2cc3c(cc2cc1C(c1nnnn1CC1CCCO1)N1CCCCCC1)OCCO3 (configuration not stated)	0.7	20.5	-3.0	15.5	-6.4	0.1
